In PubChem BioAssay (NCATS):
Unmarked numbers belong to inactive results. Inconclusive results are not listed. Activity calls are given as the source filed them. Unless noted, the call rests on the fitted dose curve; in most records, active means well fitted curve in either direction with a large enough effect (not every such curve was filed as active); inconclusive means small, poorly fitted or top-dose-only effect, or another doubt; inactive means flat fitted curve, though single readings scatter.

What was measured:
[1] = target: Lysosomal acid glucosylceramidase (Homo sapiens) (UniProt P04062); assay: Glucocerebrosidase-p2 (AID 348; in the data active means potency below about 10 µM; further: potency means the concentration at half of the fitted maximal effect); details: purified GBA, blue fluorogenic substrate, 40 min
Procedure, shortened: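 Compounds titrated from 0.6 nM upwards against 0.2 nM enzyme in pH 5.9 citric acid/KH2PO4, taurocholate, tween-20; blue fluorogenic substrate 80 uM, 40 min room temperature, stopped and read Ex 365/Em 440 for AC50.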

[2] = AP1 Signaling Pathway (AID 357); details: ME-180 AP-1-bla reporter, EGF-induced, beta-lactamase ratio, 5 h; at 7.69 µM (top of the series) unless noted;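 further: ME-180 reporter cells stimulated with EGF at its EC50 level; on the % scale 0 is the no-effect control and ±100 the full control effect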
Procedure, shortened: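 Read-out was the 460nm/530nm emission ratio (excitation 405nm) after CCF4 loading for 2.5 hours at room temperature. Cells carried an AP-1-driven beta-lactamase reporter, were stimulated with EC50 EGF plus compound for 5 hours, and AC50 values came from titrations.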

[3] = target: Cytochrome P450 1A2 (Homo sapiens) (UniProt P05177); assay: p450-cyp1a2 (AID 410; calls by dose curve; further: potency means the concentration at half of the fitted maximal effect;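 on activity change, negative = inhibition: -100% = full effect of reference inhibitor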); details: recombinant CYP1A2, luciferin-ME demethylation, luminescence; series mostly up to 11.4 µM
Procedure, shortened: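 Inhibition was calculated relative to 57 uM furafylline (full inhibition). The reaction used human CYP1A2 at 20nM with Luciferin-ME at its Km, 100uM, driven by an NADPH-regenerating system for 60 min at room temperature.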

[4] = NFAT Signaling Pathway (AID 444); details: Jurkat NFAT-bla M1, carbachol, beta-lactamase ratio, 5 h; at 7.69 µM (top of the series) unless noted;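 further: carbachol stimulus at about its EC50 of 1 µM final; on the % scale 0 is the no-effect control and ±100 the full control effect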
Procedure, shortened: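 Jurkat cells with NFAT-driven β-lactamase reporter and co-expressed M1 receptor, stimulated with carbachol (final 1 uM, ~EC50), compound titration, 5 h at 37 °C. CCF4 loaded 1 h at RT; 460/530 nm ratio gave %activity and AC50.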

[5] = Stat Signaling Pathway (AID 446); details: ME-180 (cervical carcinoma) SIE beta-lactamase reporter, IL-6 stimulated, 5 h; at 7.69 µM (top of the series) unless noted;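 further: ME-180 cervical cancer cells given 40 pM IL-6 alongside compound; SIE-controlled beta-lactamase reporter measured as 460/530 nm FRET emission ratio; on the % scale 0 is the no-effect control and ±100 the full control effect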
Procedure, shortened: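 IL-6/STAT signaling read in ME-180 cells via an SIE beta-lactamase reporter. Stimulus was 40 pM IL-6 (its AC50) for 5 hrs, so both activation and inhibition register.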

[6] = target: Glucocorticoid receptor (Homo sapiens) (UniProt P04150); assay: GR-GFP Redistribution (AID 450;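 active means compounds whose dose series gives a full or clear partial fitted curve of increased nuclear translocation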; further: potency means the concentration at half of the fitted maximal effect); details: U2OS GR-GFP nuclear translocation, laser cytometry, 2 h
[7] = target: Glucocorticoid receptor (Homo sapiens) (UniProt P04150); assay: GR-EFC Redistribution (AID 451; calls by dose curve; further: potency means the concentration at half of the fitted maximal effect); details: CHO-K1 GR-EFC translocation, beta-gal luminescence, 2 h
Procedure, shortened: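 CHO-K1 cells expressing nuclear EA and GR-ED fragments of b-gal; compounds titrated up to 46 uM final, 2 h at 37 C. GR nuclear translocation read as complemented b-gal luminescence after 1 h RT detection.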

[8] = target: Mitogen-activated protein kinase 10 (Mus musculus) (UniProt Q61831); assay: JNK3 AlphaScreen Assay (AID 530); details: JNK3 lysate, c-Jun phosphorylation; series mostly up to 11.4 µM;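 further: kinase came from lysate of stimulated human HepG2 cells; signal reports phosphorylation of biotinylated GST-cJun 1-79 at Ser73 with 10 µM ATP; on the % scale 0 is the no-effect control and ±100 the full control effect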
Procedure, shortened: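 qHTS format: compounds tested as titrations against IL-1beta/TNF-alpha-activated HepG2 lysate JNK3 with biotin-GST-cJun substrate and 10 uM ATP at room temperature. Loss of anti-phospho-cJun AlphaScreen signal indicates inhibition.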

[9] = target: 3',5'-cyclic-AMP phosphodiesterase 4B (Homo sapiens) (UniProt Q07343); assay: qHTS Assay for Inhibitors of PDE-IV (AID 607; active means well fitted activation curve with a large enough effect in the main read-out, with a control signal flat, not every such curve was filed as active; further: % of control where 0% means no effect); details: HEK293 ACTOne CNG channel cells, membrane potential fluorescence; series mostly up to 22.9 µM
Procedure, shortened: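 Live HEK293 cells with a modified cyclic nucleotide-gated (CNG) channel report intracellular cAMP via membrane-potential dye fluorescence (ex 535/em 590 nm). Endogenous PDE-IV was targeted. Compounds were tested at up to 22.9 uM final; RO 20-1724 100 uM served as control.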

Sequence of Glucocorticoid receptor (Homo sapiens) (P04150 whole entry, looked up, the tested form may be a part): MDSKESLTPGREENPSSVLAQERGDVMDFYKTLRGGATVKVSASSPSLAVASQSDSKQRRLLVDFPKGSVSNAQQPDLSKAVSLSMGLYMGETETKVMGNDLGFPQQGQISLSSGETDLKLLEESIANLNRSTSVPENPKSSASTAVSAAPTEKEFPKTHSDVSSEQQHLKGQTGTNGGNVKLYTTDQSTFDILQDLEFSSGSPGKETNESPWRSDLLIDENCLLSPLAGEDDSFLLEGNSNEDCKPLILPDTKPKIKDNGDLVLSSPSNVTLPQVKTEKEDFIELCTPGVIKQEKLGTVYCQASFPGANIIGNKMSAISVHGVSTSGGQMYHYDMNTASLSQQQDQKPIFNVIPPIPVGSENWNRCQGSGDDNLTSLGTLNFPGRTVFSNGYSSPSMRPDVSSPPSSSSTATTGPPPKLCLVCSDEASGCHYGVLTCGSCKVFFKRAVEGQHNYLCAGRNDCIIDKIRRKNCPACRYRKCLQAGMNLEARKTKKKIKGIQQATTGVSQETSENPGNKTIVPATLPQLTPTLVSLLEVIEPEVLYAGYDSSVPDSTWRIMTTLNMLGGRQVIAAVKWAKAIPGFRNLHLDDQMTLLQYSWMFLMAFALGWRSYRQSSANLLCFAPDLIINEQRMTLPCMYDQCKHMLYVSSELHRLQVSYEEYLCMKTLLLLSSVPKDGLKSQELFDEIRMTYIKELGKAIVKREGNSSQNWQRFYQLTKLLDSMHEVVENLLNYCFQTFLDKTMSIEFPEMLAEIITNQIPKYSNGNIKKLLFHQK
Sequence of Lysosomal acid glucosylceramidase (Homo sapiens) (P04062 whole entry, looked up): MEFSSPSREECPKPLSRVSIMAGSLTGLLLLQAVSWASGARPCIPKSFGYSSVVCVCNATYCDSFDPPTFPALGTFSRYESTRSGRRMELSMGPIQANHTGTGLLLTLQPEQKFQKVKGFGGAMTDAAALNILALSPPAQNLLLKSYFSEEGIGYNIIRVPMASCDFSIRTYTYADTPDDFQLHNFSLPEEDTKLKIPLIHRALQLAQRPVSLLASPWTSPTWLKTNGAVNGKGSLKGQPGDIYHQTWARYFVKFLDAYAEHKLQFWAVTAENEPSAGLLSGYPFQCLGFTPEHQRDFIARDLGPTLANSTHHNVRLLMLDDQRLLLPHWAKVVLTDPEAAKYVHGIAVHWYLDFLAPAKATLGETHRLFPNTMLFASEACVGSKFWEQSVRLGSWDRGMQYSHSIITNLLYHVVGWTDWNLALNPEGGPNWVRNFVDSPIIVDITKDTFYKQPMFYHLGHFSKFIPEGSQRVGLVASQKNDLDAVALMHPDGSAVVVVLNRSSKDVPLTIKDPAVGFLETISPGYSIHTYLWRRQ
Sequence of Cytochrome P450 1A2 (Homo sapiens) (P05177 whole entry, looked up): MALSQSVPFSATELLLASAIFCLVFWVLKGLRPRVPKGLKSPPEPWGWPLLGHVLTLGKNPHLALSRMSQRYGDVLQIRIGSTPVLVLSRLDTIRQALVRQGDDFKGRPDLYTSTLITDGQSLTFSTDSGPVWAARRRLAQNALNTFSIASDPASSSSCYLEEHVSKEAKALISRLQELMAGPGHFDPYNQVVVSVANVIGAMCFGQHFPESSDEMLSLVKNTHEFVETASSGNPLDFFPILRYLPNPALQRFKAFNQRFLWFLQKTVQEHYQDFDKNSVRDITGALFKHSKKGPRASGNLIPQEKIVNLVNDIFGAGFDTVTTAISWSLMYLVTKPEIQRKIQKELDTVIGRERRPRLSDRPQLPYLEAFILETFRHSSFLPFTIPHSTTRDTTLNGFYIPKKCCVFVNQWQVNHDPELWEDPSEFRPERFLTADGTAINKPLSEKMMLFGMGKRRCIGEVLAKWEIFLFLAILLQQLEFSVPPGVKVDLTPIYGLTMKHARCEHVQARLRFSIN
Sequence of 3',5'-cyclic-AMP phosphodiesterase 4B (Homo sapiens) (Q07343 whole entry, looked up): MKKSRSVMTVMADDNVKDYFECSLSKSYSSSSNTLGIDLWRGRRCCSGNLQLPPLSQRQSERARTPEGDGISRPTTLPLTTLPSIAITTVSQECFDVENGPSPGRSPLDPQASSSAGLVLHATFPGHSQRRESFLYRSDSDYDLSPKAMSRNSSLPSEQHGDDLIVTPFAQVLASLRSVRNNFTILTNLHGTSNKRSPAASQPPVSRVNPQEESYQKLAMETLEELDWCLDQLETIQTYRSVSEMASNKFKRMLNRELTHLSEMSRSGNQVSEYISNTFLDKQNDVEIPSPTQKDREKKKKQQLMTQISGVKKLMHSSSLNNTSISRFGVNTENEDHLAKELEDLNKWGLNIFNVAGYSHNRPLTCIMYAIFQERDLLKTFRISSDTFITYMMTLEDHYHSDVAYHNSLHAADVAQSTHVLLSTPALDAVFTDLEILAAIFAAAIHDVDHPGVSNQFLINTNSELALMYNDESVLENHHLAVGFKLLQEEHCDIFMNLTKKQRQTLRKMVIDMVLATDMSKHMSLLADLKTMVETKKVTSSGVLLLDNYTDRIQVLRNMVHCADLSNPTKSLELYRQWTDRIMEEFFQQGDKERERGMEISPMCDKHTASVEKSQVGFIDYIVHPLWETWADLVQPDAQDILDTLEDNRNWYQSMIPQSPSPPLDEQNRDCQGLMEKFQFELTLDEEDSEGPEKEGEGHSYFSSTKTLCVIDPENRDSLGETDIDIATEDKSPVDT

Structure (SMILES) | Potency [1] | activity change, negative = inhibition [2] | activity change, negative = inhibition [3] | activity change, negative = inhibition [4] | activity, negative = inhibition [5] | Potency [6] | Potency [7] | Potency [8] | Potency [9] | Potency [3]
NCCSS(=O)(=O)CCN | > 11.4 µM | 7.23% | -17.1% [at 2.29 µM] | 7.63% | -25% | > 46 µM | > 9.22 µM | inactive | inactive | 
OC[C@@H](O)CNc1ncnc2ccccc12 | > 11.4 µM | -1.31% |  | 9.96% | 2.66% | > 46 µM | > 9.22 µM | inactive | inactive | inactive
CN(C)CCOC(=O)c1ccc(N)cc1 | > 11.4 µM | 4.6% |  | -0.262% | -3.48% | > 46 µM | > 9.22 µM | inactive | inactive | inactive
O=C1Nc2ccccc2C1=Nc1ccc(S(=O)(=O)Nc2nccs2)cc1 | > 11.4 µM | -7.86% |  | 12.8% | -9.11% | > 46 µM | > 9.22 µM | inactive | inactive | inactive
Cc1ccc(S(=O)(=O)Oc2cc(N)c3c(n2)CCC3)cc1 | > 11.4 µM | 11.1% | -19.4% [at 2.29 µM] | 9.71% | -5.99% | > 46 µM | > 9.22 µM | inactive | inactive | 
COc1ccc([C@H](O)c2ccccn2)cc1 | > 11.4 µM | -0.268% |  | 2.24% | 9.75% | > 46 µM | > 9.22 µM | inactive | inactive | inactive
Cc1ccc(S(=O)(=O)NCc2cccc([N+](=O)[O-])c2)cc1 | > 11.4 µM | -2.52% |  | 6.53% | 2.25% | > 46 µM | > 9.22 µM | inactive | inactive | 3.98 µM (active)
Cc1[nH]c(N)nc(=S)c1CCC(=O)O | > 11.4 µM | -7.6% |  | 1.85% | -3.94% | > 46 µM | > 9.22 µM | inactive | inactive | inactive
Nc1cc(S(=O)(=O)O)cc2ccc(S(=O)(=O)O)cc12 | > 11.4 µM | 1.79% | -18.1% [at 2.29 µM] | 2.43% | -1.78% | > 46 µM | > 9.22 µM | inactive | inactive | 
Nc1nc(N)c2[nH]c(CNc3ccc(C(=O)O)cc3)nc2n1 | > 11.4 µM | -2.88% |  | 23.3% | -0.181% | > 46 µM | > 9.22 µM | inactive | inactive | inactive
Oc1c(Cl)cc(CN(Cc2cc(Cl)c(O)c(Cl)c2)C2CCCCC2)cc1Cl | > 11.4 µM | 4.05% | 11.3% [at 2.29 µM] | 1.82% | -25.8% | > 46 µM | > 9.22 µM | inactive | inactive | 
Nc1ncnc2nc(N3CCN(CCO)CC3)[nH]c12 | > 11.4 µM | 2.43% | -1.2% [at 2.29 µM] | 8.33% | -1.25% | > 46 µM | > 9.22 µM | inactive | inactive | 
O=[N+]([O-])c1ccc(Cl)c(CNc2ncnc3c2ncn3[C@@H]2CCCCO2)c1 | > 11.4 µM | -3.17% |  | 6.3% | 1.26% | > 46 µM | > 9.22 µM | inactive | inactive | 5.01 µM (active)
c1ccc2c(CC3NCCN3)cccc2c1 | > 11.4 µM | 7.37% |  | -8.06% | 1.71% | > 46 µM | > 9.22 µM | inactive | inactive | inactive
Cc1cc2ccc(OC(=O)c3ccc(N=C(N)N)cc3)cc2oc1=O | > 11.4 µM | 5.35% |  | -22.4% | -1.77% | > 46 µM | > 9.22 µM | inactive | inactive | 2.51 µM (active)
CN(C)CCSCCO | > 11.4 µM | 7.7% | -14.3% [at 2.29 µM] | 2.29% | 9.73% | > 46 µM | > 9.22 µM | inactive | inactive | 
O=C(O)[C@@H]1[C@@H](C(=O)NCc2cccnc2)[C@@H]2C=C[C@@H]1O2 | > 11.4 µM | 8.06% | -0.4% [at 2.29 µM] | 2.31% | 0.333% | > 46 µM | > 9.22 µM | inactive | inactive | 
CCC(=O)Nc1ncnc2ncn(C(=O)CC)c12 | > 11.4 µM | 8.41% |  | 1.71% | 1.38% | > 46 µM | > 9.22 µM | inactive | inactive | inactive
C=CCSc1nc2ccccc2c(=O)n1Cc1ccco1 | > 11.4 µM | -0.523% |  | 2.6% | -8.01% | > 46 µM | > 9.22 µM | inactive | inactive | 0.0251 µM (active)
Nc1ncnc2c1ncn2[C@H]1O[C@@H](CO)[C@@H](O)[C@H]1N | > 11.4 µM | -9.35% |  | -3.9% | 5.68% | > 46 µM | > 9.22 µM | inactive | inactive | inactive
CC(C)=C[C@H]1[C@@H](COC(=O)c2ccccc2Cl)C1(C)C | > 11.4 µM | 8.2% |  | 12.7% | -1.06% | > 46 µM | > 9.22 µM | inactive | inactive | 3.98 µM (active)
CC1=C[N+](=O)c2ccccc2[N+]1=O | > 11.4 µM | 5.1% |  | 13.8% | 0.919% | > 46 µM | > 9.22 µM | inactive | inactive | 6.31 µM (active)
Cc1cc(Cl)ccc1OCC(=O)Nc1nc(N)nc(N)n1 | > 11.4 µM | 7.35% | 2.1% [at 2.29 µM] | 1.27% | -6.25% | > 46 µM | > 9.22 µM | inactive | inactive | 
O[C@]1(c2ccccc2)c2ccccc2NC2=NCCN21 | > 11.4 µM | 12.3% |  | -13.7% | 4.27% | > 46 µM | > 9.22 µM | inactive | inactive | inactive
O=[N+]([O-])c1nccn1C[C@H](O)CN1CCCCC1 | > 11.4 µM | 21.1% |  | 0.912% | 6.06% | > 46 µM | > 9.22 µM | inactive | inactive | inactive
Cc1c(C)c(C)c(CC2(C)CSC2)c(CC2(C)CSC2)c1C | > 11.4 µM | 10.3% |  | 0.756% | 6.86% | > 46 µM | > 9.22 µM | inactive | inactive | inactive
Nc1nc2c(C(=O)NCc3cccs3)nnn2c2cccc(Cl)c12 | > 11.4 µM | 2.54% |  | -1.34% | -2.31% | > 46 µM | > 9.22 µM | inactive | inactive | 1 µM (active)
CN1CCN(CCCBr)CC1 | > 11.4 µM | 5.14% |  | 10.6% | -3.86% | > 46 µM | > 9.22 µM | inactive | inactive | inactive
C[N+]1([C@H](CO)Cc2c[nH]c3ccccc23)Cc2ccccc2C1 | > 11.4 µM | -7.62% |  | -15.6% | 13.4% | > 46 µM | > 9.22 µM | inactive | inactive | inactive
